# Results as given in PMC7862700, “An all-to-all approach to the identification of sequence-specific readers for epigenetic DNA modifications on cytosine”.
# How the values were obtained:
# Assay in all cases: DAPPL (digital affinity profiling via proximity ligation, sequencing); 10 mM Tris-HCl pH 7.5, 50 mM NaCl, 1 mM DTT, 4% glycerol, room temperature, 30 min; GST-TFs on glutathione beads, 16-mer random dsDNA library, 0.1% formaldehyde crosslink after washing; high values mean tight binding
# [1] = molecular target: T1, FEV (Homo sapiens, UniProt Q99581 1-238); conditions: protein: recombinant; tags: N-terminal GST; dsDNA, one strand shown
# T1 sequence: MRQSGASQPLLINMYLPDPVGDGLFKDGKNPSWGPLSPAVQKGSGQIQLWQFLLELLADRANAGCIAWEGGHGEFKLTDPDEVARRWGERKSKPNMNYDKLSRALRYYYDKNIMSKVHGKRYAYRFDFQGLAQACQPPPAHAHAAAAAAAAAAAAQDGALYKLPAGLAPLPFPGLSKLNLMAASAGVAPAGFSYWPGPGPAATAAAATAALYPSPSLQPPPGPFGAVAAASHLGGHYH
# Procedure, shortened: (§1)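 Binding signal is given per hexamer as its read frequency for a factor divided by its frequency in the tag-only sample. GST-fused human transcription factors were expressed in yeast, captured on glutathione beads, barcoded with DNA and pooled with that sample, then incubated with 200 nmole of a 16-mer random double-stranded DNA library in Tris/NaCl/DTT/glycerol buffer for 30 min at room temperature. The pools were then washed, crosslinked, proximity-ligated, amplified by PCR and sequenced on an Illumina NextSeq500.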
# [2] = molecular target: ETV5 (Homo sapiens, UniProt P41161 1-510); conditions: protein: recombinant; tags: N-terminal GST; dsDNA, one strand shown
# ETV5, sequence (P41161 whole entry): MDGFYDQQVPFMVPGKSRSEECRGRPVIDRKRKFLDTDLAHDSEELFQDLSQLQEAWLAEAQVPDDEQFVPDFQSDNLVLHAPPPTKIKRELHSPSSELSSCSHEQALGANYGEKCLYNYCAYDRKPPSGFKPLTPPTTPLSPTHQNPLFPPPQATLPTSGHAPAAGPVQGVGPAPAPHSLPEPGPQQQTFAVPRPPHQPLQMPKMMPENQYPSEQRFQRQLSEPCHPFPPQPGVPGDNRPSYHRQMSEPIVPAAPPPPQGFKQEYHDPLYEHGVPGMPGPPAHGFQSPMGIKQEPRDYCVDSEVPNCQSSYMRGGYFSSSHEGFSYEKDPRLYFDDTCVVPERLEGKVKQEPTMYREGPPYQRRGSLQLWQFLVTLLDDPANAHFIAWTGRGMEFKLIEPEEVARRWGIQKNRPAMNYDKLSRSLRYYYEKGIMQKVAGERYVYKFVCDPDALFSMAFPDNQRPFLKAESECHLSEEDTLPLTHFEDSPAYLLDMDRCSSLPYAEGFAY
# Procedure, shortened: as §1
# [3] = molecular target: HSF1 (Homo sapiens, UniProt Q00613 1-529); conditions: protein: recombinant; tags: N-terminal GST; chain copies: 3; dsDNA, one strand shown
# HSF1, sequence (Q00613 whole entry): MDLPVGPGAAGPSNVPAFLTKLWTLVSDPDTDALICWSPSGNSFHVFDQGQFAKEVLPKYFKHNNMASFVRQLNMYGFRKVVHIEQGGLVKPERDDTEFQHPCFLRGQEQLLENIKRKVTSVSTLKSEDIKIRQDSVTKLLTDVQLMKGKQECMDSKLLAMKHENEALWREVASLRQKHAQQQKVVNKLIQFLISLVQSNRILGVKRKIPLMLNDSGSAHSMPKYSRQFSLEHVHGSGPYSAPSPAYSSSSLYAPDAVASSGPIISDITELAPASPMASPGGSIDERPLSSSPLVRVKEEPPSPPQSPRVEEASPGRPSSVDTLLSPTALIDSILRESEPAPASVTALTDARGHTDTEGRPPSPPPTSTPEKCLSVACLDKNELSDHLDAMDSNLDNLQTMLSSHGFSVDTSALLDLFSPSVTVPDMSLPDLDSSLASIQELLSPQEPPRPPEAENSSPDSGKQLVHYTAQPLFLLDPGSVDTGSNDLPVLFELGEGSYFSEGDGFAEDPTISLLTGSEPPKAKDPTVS
# Procedure, shortened: as §1
# [4] = molecular target: T2, SPIC (Homo sapiens, UniProt Q8N5J4 1-248); conditions: protein: recombinant; tags: N-terminal GST; dsDNA, one strand shown
# T2 sequence: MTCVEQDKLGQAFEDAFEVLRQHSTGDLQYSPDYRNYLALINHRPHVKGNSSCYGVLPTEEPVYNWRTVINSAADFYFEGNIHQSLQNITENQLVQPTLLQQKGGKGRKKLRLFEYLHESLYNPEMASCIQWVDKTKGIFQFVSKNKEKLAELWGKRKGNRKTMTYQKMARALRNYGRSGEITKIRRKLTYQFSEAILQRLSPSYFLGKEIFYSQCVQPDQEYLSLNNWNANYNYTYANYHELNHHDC
# Procedure, shortened: as §1
# [5] = molecular target: ELF4 (Homo sapiens, UniProt Q99607 1-663); conditions: protein: recombinant; tags: N-terminal GST; dsDNA, one strand shown
# ELF4, sequence (Q99607 whole entry): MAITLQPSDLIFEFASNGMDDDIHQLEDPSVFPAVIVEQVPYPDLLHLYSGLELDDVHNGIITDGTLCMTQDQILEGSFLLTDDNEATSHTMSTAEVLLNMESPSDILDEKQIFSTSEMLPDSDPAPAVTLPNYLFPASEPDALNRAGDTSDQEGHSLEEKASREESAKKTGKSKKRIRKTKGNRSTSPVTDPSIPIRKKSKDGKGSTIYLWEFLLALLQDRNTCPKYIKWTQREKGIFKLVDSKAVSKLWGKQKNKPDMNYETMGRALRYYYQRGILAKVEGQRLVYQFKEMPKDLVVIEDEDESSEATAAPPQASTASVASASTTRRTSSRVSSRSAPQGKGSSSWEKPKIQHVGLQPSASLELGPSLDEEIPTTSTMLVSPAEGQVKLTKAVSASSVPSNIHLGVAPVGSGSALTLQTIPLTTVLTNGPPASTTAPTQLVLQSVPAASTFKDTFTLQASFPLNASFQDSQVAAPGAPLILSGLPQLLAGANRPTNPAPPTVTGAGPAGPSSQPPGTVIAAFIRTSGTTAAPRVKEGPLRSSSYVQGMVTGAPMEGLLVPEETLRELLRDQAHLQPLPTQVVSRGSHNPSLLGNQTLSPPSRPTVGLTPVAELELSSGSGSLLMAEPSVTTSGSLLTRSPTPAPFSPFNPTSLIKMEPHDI
# Procedure, shortened: as §1
# [6] = molecular target: T3, ELK4 (Homo sapiens, UniProt P28324-2 1-405); conditions: protein: recombinant; tags: N-terminal GST; dsDNA, one strand shown
# T3 sequence: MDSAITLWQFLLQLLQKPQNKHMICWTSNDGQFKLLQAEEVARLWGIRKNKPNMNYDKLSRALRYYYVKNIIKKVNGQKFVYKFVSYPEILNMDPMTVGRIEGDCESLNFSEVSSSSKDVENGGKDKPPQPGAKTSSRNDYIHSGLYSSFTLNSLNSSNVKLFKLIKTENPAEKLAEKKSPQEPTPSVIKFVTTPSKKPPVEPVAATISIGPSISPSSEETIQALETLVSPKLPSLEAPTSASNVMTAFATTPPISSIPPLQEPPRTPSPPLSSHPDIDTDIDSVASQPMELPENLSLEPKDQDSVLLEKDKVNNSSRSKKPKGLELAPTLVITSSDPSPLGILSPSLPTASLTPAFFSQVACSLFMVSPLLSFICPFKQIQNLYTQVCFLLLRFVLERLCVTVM
# Procedure, shortened: as §1
# [7] = molecular target: T4, ETV2 (Homo sapiens, UniProt O00321 1-342); conditions: protein: recombinant; tags: N-terminal GST; dsDNA, one strand shown
# T4 sequence: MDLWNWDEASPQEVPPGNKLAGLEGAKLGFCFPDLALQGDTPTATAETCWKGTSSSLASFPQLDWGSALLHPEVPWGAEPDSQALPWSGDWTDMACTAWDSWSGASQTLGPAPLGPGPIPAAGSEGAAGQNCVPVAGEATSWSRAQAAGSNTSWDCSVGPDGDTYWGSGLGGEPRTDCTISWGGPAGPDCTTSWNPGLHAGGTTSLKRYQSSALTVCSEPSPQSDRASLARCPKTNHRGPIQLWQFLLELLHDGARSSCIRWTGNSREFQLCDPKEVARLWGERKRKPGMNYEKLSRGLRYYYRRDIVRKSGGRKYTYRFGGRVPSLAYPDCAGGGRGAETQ
# Procedure, shortened: as §1
# [8] = molecular target: T5, ELF3 (Homo sapiens, UniProt P78545 1-371); conditions: protein: recombinant; tags: N-terminal GST; dsDNA, one strand shown
# T5 sequence: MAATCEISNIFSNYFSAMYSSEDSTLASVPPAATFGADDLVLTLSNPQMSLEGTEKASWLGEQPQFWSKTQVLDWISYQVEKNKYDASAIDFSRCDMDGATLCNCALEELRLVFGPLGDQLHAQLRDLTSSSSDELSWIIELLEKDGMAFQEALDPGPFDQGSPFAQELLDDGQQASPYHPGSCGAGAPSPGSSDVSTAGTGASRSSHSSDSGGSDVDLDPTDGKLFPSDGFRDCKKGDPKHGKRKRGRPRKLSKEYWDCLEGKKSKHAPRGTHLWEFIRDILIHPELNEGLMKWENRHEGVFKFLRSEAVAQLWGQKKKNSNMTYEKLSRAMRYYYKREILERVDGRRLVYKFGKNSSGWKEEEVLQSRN
# Procedure, shortened: as §1
# [9] = molecular target: CRX (Homo sapiens, UniProt O43186 1-299); conditions: protein: recombinant; tags: N-terminal GST; dsDNA, one strand shown
# CRX, sequence (O43186 whole entry): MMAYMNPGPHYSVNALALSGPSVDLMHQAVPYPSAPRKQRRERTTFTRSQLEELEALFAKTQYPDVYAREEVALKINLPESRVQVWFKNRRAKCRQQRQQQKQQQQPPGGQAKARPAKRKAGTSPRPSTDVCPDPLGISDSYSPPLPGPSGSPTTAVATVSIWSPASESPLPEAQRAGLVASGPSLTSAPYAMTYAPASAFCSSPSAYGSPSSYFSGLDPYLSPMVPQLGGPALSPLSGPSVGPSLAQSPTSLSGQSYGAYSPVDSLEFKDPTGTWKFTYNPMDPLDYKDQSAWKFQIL
# Procedure, shortened: as §1
# [10] = molecular target: ETV1 (Homo sapiens, UniProt P50549 1-477); conditions: protein: recombinant; tags: N-terminal GST; dsDNA, one strand shown
# ETV1, sequence (P50549 whole entry): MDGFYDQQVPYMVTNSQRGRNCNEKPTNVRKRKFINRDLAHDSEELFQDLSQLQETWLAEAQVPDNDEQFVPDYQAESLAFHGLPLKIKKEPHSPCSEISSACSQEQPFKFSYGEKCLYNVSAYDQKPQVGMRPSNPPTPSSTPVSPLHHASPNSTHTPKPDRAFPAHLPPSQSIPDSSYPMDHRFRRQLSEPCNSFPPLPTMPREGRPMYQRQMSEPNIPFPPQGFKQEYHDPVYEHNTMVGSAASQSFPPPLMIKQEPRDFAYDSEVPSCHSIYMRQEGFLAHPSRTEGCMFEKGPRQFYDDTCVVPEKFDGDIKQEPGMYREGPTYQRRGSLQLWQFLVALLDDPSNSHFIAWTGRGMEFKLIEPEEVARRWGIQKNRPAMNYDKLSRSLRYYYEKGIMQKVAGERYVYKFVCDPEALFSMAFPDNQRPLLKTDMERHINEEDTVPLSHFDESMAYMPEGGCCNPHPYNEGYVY
# Procedure, shortened: as §1
sequence,measurement,setting,value
CCTGGA,binding signal,[1],"1.27 fold enrichment (6-mer frequency, TF over GST control)"
same,binding signal,[2],"1.47 fold enrichment (6-mer frequency, TF over GST control)"
same,binding signal,[3],"1.77 fold enrichment (6-mer frequency, TF over GST control)"
same,binding signal,[4],"1.42 fold enrichment (6-mer frequency, TF over GST control)"
same,binding signal,[5],"1.47 fold enrichment (6-mer frequency, TF over GST control)"
same,binding signal,[6],"1.38 fold enrichment (6-mer frequency, TF over GST control)"
same,binding signal,[7],"1.51 fold enrichment (6-mer frequency, TF over GST control)"
same,binding signal,[8],"1.12 fold enrichment (6-mer frequency, TF over GST control)"
same,binding signal,[9],"1.41 fold enrichment (6-mer frequency, TF over GST control)"
same,binding signal,[10],"1.41 fold enrichment (6-mer frequency, TF over GST control)"
